In PubChem BioAssay (NCI):
The panel holds about 83,000 compounds, 20% with a hit somewhere; the sample as a whole holds those more often.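 Compound tested at a single concentration for 48 hours in 96-well plates; a percent growth value below 10 was scored as active.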 A number with no mark means an inactive call. The source made the active and inactive calls.

Columns and labels:
Assay in all cases: NCI-60 one-dose screen, 48 h (100 = growth as untreated, 0 = no growth, -100 = all killed)
Details in all cases: 10 µM unless noted
[1] = test system: SR leukemia
[2] = test system: RPMI-8226 leukemia
[3] = test system: OVCAR-8 ovarian
[4] = test system: OVCAR-5 ovarian
[5] = test system: OVCAR-4 ovarian
[6] = test system: SK-OV-3 ovarian
[7] = test system: IGROV1 ovarian
[8] = test system: OVCAR-3 ovarian
[9] = test system: HS 578T breast
[10] = test system: NCI/ADR-RES ovarian
[11] = test system: T-47D breast
[12] = test system: BT-549 breast
[13] = test system: MDA-MB-435 melanoma
[14] = test system: SW-620 colon
[15] = test system: MCF7 breast
[16] = test system: HCT-116 colon
[17] = test system: HCC-2998 colon
[18] = test system: KM12 colon

O=C(Nc1ccc(Oc2cccc(Cl)c2)c(Cl)c1)c1cccnn1
growth [1]: 87%
growth [2]: 71.1%
growth [3]: 91.7%
growth [4]: 91.1%
growth [5]: 68.6%
growth [6]: 102%
growth [7]: 91.4%
growth [8]: 85.6%
growth [9]: 106%
growth [10]: 85%
growth [11]: 72.4%
growth [12]: 98.5%
growth [13]: 77.6%
growth [14]: 105%
growth [15]: 91.7%
growth [16]: 66.7%
growth [17]: 95.2%
growth [18]: 85.3%

COC(=O)[C@@]12CC=C(C)[C@]3(C[C@H](c4ccoc4)OC3=O)[C@H]1C=C[C@@H](O)[C@@]2(O)C(=O)OC
growth [1]: 89.2%
growth [2]: 120%
growth [3]: 96.4%
growth [4]: 103%
growth [5]: 110%
growth [6]: 99.9%
growth [7]: 92.4%
growth [8]: 105%
growth [9]: 111%
growth [10]: 102%
growth [11]: 110%
growth [12]: 110%
growth [13]: 102%
growth [14]: 113%
growth [15]: 101%
growth [16]: 97.7%
growth [17]: 101%
growth [18]: 103%

C=C1C(=O)O[C@H]2[C@H]1CC/C(COC(=O)NCc1ccc(Cn3c(=O)sn(-c4ccc(I)cc4)c3=O)cc1)=C\CC[C@@]1(C)O[C@@H]21
growth [1]: 63%
growth [2]: 7.56% (active)
growth [3]: 82.1%
growth [4]: 96.5%
growth [5]: 58.9%
growth [6]: 100%
growth [7]: 67.5%
growth [8]: 23.7%
growth [9]: 85.7%
growth [10]: 106%
growth [11]: 45.2%
growth [12]: 74.5%
growth [13]: 80.9%
growth [14]: 3.86% (active)
growth [15]: 38.6%
growth [16]: 28.3%
growth [17]: 105%
growth [18]: 98.4%

Cc1cc(O)c(=O)cc2c1C[C@H]1CC(C)(C)/C=C/C[C@]3(C)Oc4cc(=O)c(O)cc(C)c4C[C@H]3C[C@H](O)[C@@]1(C)O2
growth [1]: 12.4%
growth [2]: 3.46% (active)
growth [3]: 5.84% (active)
growth [4]: 18.9%
growth [5]: 9.54% (active)
growth [6]: -5.53% (active)
growth [7]: 11.2%
growth [8]: 15.5%
growth [9]: 30%
growth [10]: 0.831% (active)
growth [11]: 2.08% (active)
growth [12]: 1.38% (active)
growth [13]: 18.1%
growth [14]: 13.8%
growth [15]: 2.97% (active)
growth [16]: 8.37% (active)
growth [17]: 32.4%
growth [18]: 16.1%

Nc1ncccc1O
growth [1]: 65.5%
growth [2]: 87%
growth [3]: 81%
growth [4]: 98.7%
growth [5]: 98.4%
growth [6]: 107%
growth [7]: 67.2%
growth [8]: 131%
growth [9]: 109%
growth [10]: 77%
growth [11]: 96.2%
growth [12]: 93.7%
growth [13]: 109%
growth [14]: 51%
growth [15]: 68.6%
growth [16]: 37.9%
growth [17]: 97.4%
growth [18]: 100%

CCN(CC)CCOc1ccc2ccc(=O)oc2c1
growth [1]: -3.51% (active)
growth [2]: -4.27% (active)
growth [3]: 98.8%
growth [4]: 96%
growth [5]: 101%
growth [6]: 92.9%
growth [7]: 109%
growth [8]: 115%
growth [9]: 109%
growth [10]: 101%
growth [11]: 97.5%
growth [12]: 102%
growth [13]: 112%
growth [14]: 101%
growth [15]: 97.6%
growth [16]: 100%
growth [17]: 90.5%
growth [18]: 103%

COc1cc2c(cc1-c1c(C)noc1C)ncc1nc(CN3CCOCC3)n([C@H](C)COC(F)F)c12
growth [1]: 33.7%
growth [2]: 10.1%
growth [3]: 46.1%
growth [4]: 68.2%
growth [5]: 35.9%
growth [6]: 7.42% (active)
growth [7]: 36.2%
growth [8]: 23.1%
growth [9]: 30%
growth [10]: 40.8%
growth [11]: 13%
growth [12]: 55.5%
growth [13]: 35.8%
growth [14]: 62.9%
growth [15]: 13.2%
growth [16]: 41.3%
growth [17]: 32%
growth [18]: 34.9%

O=C1/C(=C/c2ccccn2)SC(=S)N1N1CCOCC1
growth [1]: 108%
growth [2]: 105%
growth [3]: 98.9%
growth [4]: 97.9%
growth [5]: 107%
growth [6]: 101%
growth [7]: 94.1%
growth [8]: 99.5%
growth [9]: 96.7%
growth [10]: 104%
growth [11]: 99.4%
growth [12]: 99.9%
growth [13]: 103%
growth [14]: 97.6%
growth [15]: 87.4%
growth [16]: 104%
growth [17]: 97.7%
growth [18]: 103%

O=C(O)c1cn(C2CC2)c2cc(N3CCN(C(=O)N/N=C/c4cccc5ccccc45)CC3)c(F)cc2c1=O
growth [1]: 88.5%
growth [2]: 110%
growth [3]: 95.3%
growth [4]: 110%
growth [5]: 98.3%
growth [6]: 87%
growth [7]: 94.5%
growth [8]: 104%
growth [9]: 96.2%
growth [10]: 105%
growth [11]: 89.9%
growth [12]: 6.18% (active)
growth [13]: 104%
growth [14]: 109%
growth [15]: 98.2%
growth [16]: 14.8%
growth [17]: 107%
growth [18]: 101%

CC1=C(Cl)C(=O)c2cc(C)ccc2C1=O
growth [1]: 89.3%
growth [2]: 99.6%
growth [3]: 92.4%
growth [4]: 107%
growth [5]: 103%
growth [6]: 105%
growth [7]: 103%
growth [8]: 105%
growth [9]: 104%
growth [10]: 105%
growth [11]: 96.9%
growth [12]: 97.9%
growth [13]: 105%
growth [14]: 105%
growth [15]: 91.2%
growth [16]: 106%
growth [17]: 104%
growth [18]: 102%

CC(=O)N1N=C(c2ccc(Nc3nc(Nc4ccc(F)cc4)nc(Nc4ccc(F)cc4)n3)cc2)CC1c1ccc(N(C)C)cc1 (stereo not drawn)
growth [1]: -4.86% (active)
growth [2]: 4.52% (active)
growth [3]: 27.6%
growth [4]: 78.4%
growth [5]: 62.2%
growth [6]: 90.6%
growth [7]: 48%
growth [8]: 69.5%
growth [9]: 62.9%
growth [10]: 27.5%
growth [11]: 25%
growth [12]: 63.9%
growth [13]: 6.22% (active)
growth [14]: 63.7%
growth [15]: 42.2%
growth [16]: 43.3%
growth [17]: 67.5%
growth [18]: 39.8%

COC(=O)c1c2c(c(C)[n+]([O-])c1C)C(=O)C(NCc1ccccc1)=CC2=O
growth [1]: 61.4%
growth [2]: 37.3%
growth [3]: 5.27% (active)
growth [4]: 39.5%
growth [5]: -78.7% (active)
growth [6]: 88.8%
growth [7]: 8.63% (active)
growth [8]: 0.759% (active)
growth [9]: 68.8%
growth [10]: 2.6% (active)
growth [11]: 5.63% (active)
growth [12]: 71.5%
growth [13]: -61.4% (active)
growth [14]: 9.9% (active)
growth [15]: -33.9% (active)
growth [16]: 7.3% (active)
growth [17]: 16.9%
growth [18]: 26.4%

O=C(c1ccc(Br)cc1)C(Br)C(c1ccc(Cl)cc1)C(c1ccccc1)[N+](=O)[O-] (stereo not drawn)
growth [1]: 103%
growth [2]: 92.1%
growth [3]: 95.3%
growth [4]: 108%
growth [5]: 81.4%
growth [6]: 99.4%
growth [7]: 108%
growth [8]: 94.4%
growth [9]: 87.1%
growth [10]: 95.6%
growth [11]: 76.9%
growth [12]: 105%
growth [13]: 95.9%
growth [14]: 96.4%
growth [15]: 84.5%
growth [16]: 76.2%
growth [17]: 125%
growth [18]: 92.7%

O=C(Nc1cc(Cl)ccc1O)c1ccccc1Nc1ccnc(C(F)(F)F)c1
growth [1]: -26.3% (active)
growth [2]: -21.5% (active)
growth [3]: 10.6%
growth [4]: 68.6%
growth [5]: 19.8%
growth [6]: 49.9%
growth [7]: 1.77% (active)
growth [8]: -6.87% (active)
growth [9]: -2.86% (active)
growth [10]: -2.27% (active)
growth [11]: 0.662% (active)
growth [12]: 33.2%
growth [13]: 29.1%
growth [14]: 15%
growth [15]: 8.95% (active)
growth [16]: 2.14% (active)
growth [17]: 3.95% (active)
growth [18]: 7.26% (active)

COC(=O)[C@@]1(C)CC[C@]2(C)CC[C@]3(C)C4=CC=C5C(=CC(=O)C(O)=C5C)[C@]4(C)[C@@H](O)C[C@@]3(C)[C@@H]2C1
growth [1]: -6.62% (active)
growth [2]: 3.73% (active)
growth [3]: 4.47% (active)
growth [4]: 66.7%
growth [5]: 34%
growth [6]: 82.4%
growth [7]: -46.8% (active)
growth [8]: -16.6% (active)
growth [9]: 27.4%
growth [10]: 49%
growth [11]: -13.7% (active)
growth [12]: 35.5%
growth [13]: 15.9%
growth [14]: -10.4% (active)
growth [15]: 17.6%
growth [16]: 0.149% (active)
growth [17]: 37.7%
growth [18]: 77.6%

CCN(CC)C(=O)C1=C(C)NC(=O)NC1c1ccc2c(c1)OCO2 (stereo not drawn)
growth [1]: 105%
growth [2]: 102%
growth [3]: 106%
growth [4]: 105%
growth [5]: 111%
growth [6]: 111%
growth [7]: 99.6%
growth [8]: 113%
growth [9]: 96.7%
growth [10]: 104%
growth [11]: 104%
growth [12]: 111%
growth [13]: 108%
growth [14]: 105%
growth [15]: 97.4%
growth [16]: 110%
growth [17]: 114%
growth [18]: 112%
